In PubChem BioAssay (NCI):
About 83,000 compounds went through this panel and 20% of them were active in at least one assay; those are over-represented in the sample as a whole.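 Cells were grown in 96-well plates and exposed to the test compound at a single concentration for 48 hours; results are reported as percent growth, with values below 10 considered active.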 Active and inactive are the calls of the source.

Legend:
Assay in all cases: NCI-60 one-dose screen, 48 h (100 = growth as untreated, 0 = no growth, -100 = all killed)
Details in all cases: 10 µM unless noted
[1] = tested on: T-47D breast
[2] = tested on: BT-549 breast
[3] = tested on: MDA-MB-435 melanoma
[4] = tested on: SW-620 colon
[5] = tested on: MCF7 breast
[6] = tested on: HCT-116 colon
[7] = tested on: HCC-2998 colon
[8] = tested on: KM12 colon

Measured: growth

CC1(C)[C@@H](O)CC[C@]2(C)[C@H]3CC[C@@H]4[C@H]5[C@H](C(=O)/C=C/c6ccc(C(F)(F)F)cc6)CC[C@]5(CO)CC[C@@]4(C)[C@]3(C)CC[C@@H]12
inactive: [1] 34.1% | [2] 60% | [3] 42.5% | [4] 44.5% | [5] 32.3% | [6] 15.3% | [7] 77.2% | [8] 68.7%

O=C1/C(=C\C(Cl)=C/c2ccc([N+](=O)[O-])cc2)SC(=S)N1CCc1ccc(O)cc1
active: [1] -36.4% | [2] -51.8% | [3] -1.96% | [4] -30.1% | [5] -73.4% | [6] -77.2% | [7] -92.3% | [8] -50.5%

COc1ccc(/C(=C\c2ccc3c(c2)OCO3)C(=O)Nc2nc3ccccc3s2)cc1OC
inactive: [1] 92.3% | [2] 88.7% | [3] 95.7% | [4] 102% | [5] 89.5% | [6] 73.6% | [7] 102% | [8] 85.4%

COc1cccc(-c2nn(-c3ccccc3)cc2-c2ccnc(NCCCO)c2)c1
active: [3] -15.5%
inactive: [1] 26.7% | [2] 55.2% | [4] 21.3% | [5] 29.5% | [6] 22.9% | [7] 65.5% | [8] 34.1%

Nc1c(C(=O)Nc2cccc(Br)c2)sc2nc3c(cc12)C(=O)CCC3
inactive: [1] 30% | [2] 57.8% | [4] 25% | [5] 22.1% | [6] 33.4% | [7] 38.2% | [8] 18.6%
active: [3] -53.3%

CCN(CC)C(=O)CCCCCn1c2ccccc2c2c3c(c4c5ccccc5[nH]c4c21)C(=O)N(O)C3=O
inactive: [1] 28.2% | [2] 56.8% | [3] 25.3% | [4] 70.1% | [5] 18.5% | [6] 37.8% | [7] 44% | [8] 30.8%

Cn1c2ccccc2c2c3c(c4c5cccnc5[nH]c4c21)C(=O)N(O)C3=O
inactive: [1] 16.4% | [2] 44.6% | [3] 64.3% | [4] 45.4% | [5] 12.9% | [6] 36.3% | [7] 54.4% | [8] 65.9%

CCSc1ncnc2c1ncn2C1OC(CO)C(O)C1O (stereo not drawn)
active: [7] 8.16%
inactive: [1] 29.1% | [2] 49% | [3] 24% | [4] 28.4% | [5] 19.2% | [6] 12% | [8] 11.8%

CCCCC[C@H]1CC=C2C(=O)C=C[C@@H]2CC=CCCCC(=O)O[C@@H](CCCCC)CC=C2C(=O)C=C[C@@H]2CC=CCCCC(=O)O[C@@H](CCCCC)CC=C2C(=O)C=C[C@@H]2CC=CCCCC(=O)O1
active: [1] -10.2% [8.75 µM] | [2] -37.7% [8.75 µM] | [3] -31.8% [8.75 µM] | [4] 2.25% [8.75 µM] | [5] 5.55% [8.75 µM] | [6] -89.8% [8.75 µM] | [7] -38.7% [8.75 µM] | [8] -41% [8.75 µM]

N#C/C(=C\c1ccc(-c2ccccc2)o1)c1nc(-c2ccco2)cs1
inactive: [2] 94.6% | [3] 99.2% | [4] 99.2% | [5] 17.6% | [6] 87% | [7] 32.1% | [8] 48.1%
active: [1] -26%

CC1(C)CC[C@]2(C(=O)NCCNCCN)CC[C@]3(C)C(=CC[C@@H]4[C@@]5(C)CCC(=O)C(C)(C)[C@@H]5CC[C@]43C)[C@@H]2C1
active: [1] -71.1% | [4] -78.4% | [5] -23.8% | [6] -54% | [8] 9.99%
inactive: [2] 83.5% | [3] 61% | [7] 24.5%

CCc1cccc(CC)c1NC(=O)c1sc2nc3c(cc2c1N)CCCC3
inactive: [1] 64.3% | [2] 74.8% | [4] 70.8% | [5] 42.5% | [6] 71% | [7] 95.4% | [8] 70%
active: [3] 7.29%

C/C(=N/NC(N)=S)C(=O)O
inactive: [1] 28.6% | [2] 102% | [3] 85.8% | [4] 77.6% | [5] 26.2% | [6] 10.6% | [7] 94.3% | [8] 109%

COc1ccc(C2c3ccccc3NC(=O)N2C2CCN(C)CC2)c(OC)c1 (stereo not drawn)
inactive: [1] 100% | [2] 107% | [3] 72% | [4] 101% | [5] 78.1% | [6] 107% | [7] 105% | [8] 99.6%

C=C1CC[C@@H](C(=O)OC)Cc2nc(C)ccc21
inactive: [1] 99% | [2] 122% | [3] 103% | [4] 102% | [5] 98% | [6] 110% | [7] 101% | [8] 108%

CCCCC[C@H]1C/C=C2/C(=O)C=C[C@@H]2C/C=C\CCCC(=O)O[C@@H](CCCCC)C/C=C2/C(=O)C=C[C@@H]2C/C=C\CCCC(=O)O1
active: [1] -74.8% | [2] -72.9% | [3] -78.9% | [4] -54.1% | [5] -70.9% | [6] -96.4% | [7] -79.5% | [8] -86.3%

CCCCCCCC(=O)SCC/C=C/[C@@H]1CC(=O)NCc2cccc(n2)CN(Cc2ccc(Cl)cc2)CC(=O)N[C@@H](C(C)C)C(=O)O1
active: [3] 6.92% | [5] 9.09% | [6] -1.93% | [7] -24.2% | [8] 5.69%
inactive: [1] 30.9% | [2] 38.8% | [4] 16.7%

Cc1cc(N(CCCNc2ccnc3cc(Cl)ccc23)Cc2ccco2)nc(Cl)n1
inactive: [1] 21.8% | [2] 35.2% | [3] 72.2% | [4] 66.2% | [5] 42.4% | [6] 28.2% | [7] 75.2% | [8] 65.7%

COc1cc(/C=C/c2cc(/C=C/c3ccc(O)c(OC)c3)n(-c3ccccc3)c(=O)n2)ccc1O
inactive: [1] 71.4% | [2] 56.9% | [3] 73.1% | [4] 78.4% | [5] 40.8% | [6] 55.6% | [7] 104% | [8] 63.2%

COc1cccc(NC(=O)c2sc3nc4c(cc3c2N)C(=O)CCC4)c1
active: [3] -37.2%
inactive: [1] 51.9% | [2] 29.9% | [4] 23.6% | [5] 29.4% | [6] 17.6% | [7] 19.9% | [8] 16.6%

O=C1c2ccccc2NC(c2cn(-c3ccccc3)nc2-c2cccnc2)N1Cc1ccccc1 (stereo not drawn)
inactive: [1] 75% | [2] 105% | [3] 108% | [4] 105% | [5] 89.3% | [6] 95.5% | [7] 97.2% | [8] 91.5%

CCOC(=O)C/C(=C\c1ccccc1)C(C)=O
inactive: [1] 68.1% | [2] 98.4% | [3] 109% | [4] 103% | [5] 101% | [6] 88.7% | [7] 107% | [8] 101%

COc1ccc(-c2nc3ncccn3c2-c2nc3ccc(Br)cc3[nH]2)cc1
inactive: [1] 77.8% | [2] 90.4% | [3] 68.1% | [4] 93.9% | [5] 96.7% | [6] 83% | [7] 97% | [8] 84.5%

Cn1cc(-c2csc(-c3c[nH]c4ccc(F)cc34)n2)c2cccnc21
inactive: [1] 44.3% | [2] 57.4% | [4] 26.5% | [5] 19.3% | [6] 23.1% | [7] 71.7% | [8] 20.6%
active: [3] -28%

N#CC1=C(N)Oc2c(c(N)nn2-c2ccccc2)C1c1ccc(Cl)cc1Cl (stereo not drawn)
inactive: [1] 77.6% | [2] 97.8% | [3] 103% | [4] 100% | [5] 98.3% | [6] 94.4% | [7] 106% | [8] 99.3%

COc1ccc(NC(=O)c2ccc3c(c2)nc(-c2cc4ccccc4[nH]c2=O)n3-c2cc(C(C)(C)C)[nH]n2)cc1
inactive: [1] 78.9% | [2] 84.5% | [3] 92.5% | [4] 102% | [5] 81.3% | [6] 86% | [7] 105% | [8] 90.5%

Cc1ccc(C)c2c1CCC2C(C)C (stereo not drawn)
inactive: [1] 91.2% | [2] 100% | [3] 108% | [4] 106% | [5] 107% | [6] 96% | [7] 101% | [8] 101%

COc1cc(-c2cc(-c3nc4ccccc4[nH]3)[nH]n2)cc(OC)c1OC
active: [1] 6.65%
inactive: [2] 36.4% | [3] 19.2% | [4] 59.4% | [5] 44.2% | [6] 38.7% | [7] 71.4% | [8] 27%

COc1ccc2c(c1)c(-c1nc(-c3cn(C)c4ncccc34)cs1)cn2CCCN1CCCCC1
active: [4] -22.9% | [6] -93.2%
inactive: [1] 64% | [2] 80.5% | [3] 26% | [5] 34% | [7] 102% | [8] 57.4%

Fc1ccc(NCc2nnc(-c3ccc(Cl)cc3)o2)cc1
inactive: [1] 57% | [2] 77.8% | [3] 94.8% | [4] 90.4% | [5] 55.2% | [6] 53.7% | [7] 98% | [8] 84.8%

COC(=O)[C@]12CC[C@@H](C(=O)/C=C/c3cccnc3)[C@@H]1[C@H]1CC[C@@H]3[C@@]4(C)C/C(=C/c5cccnc5)C(=O)C(C)(C)[C@@H]4CC[C@@]3(C)[C@]1(C)CC2
active: [1] -43.6% | [2] -92.1% | [3] -69.7% | [4] -67.3% | [5] -54.2% | [6] -87.4% | [7] -55.5% | [8] -75%
